This passage reports binding signal results from article PMC8384837, “Expanding the binding specificity for RNA recognition by a PUF domain”.

Holding throughout (test): yeast three-hybrid, YBZ-1, SC-Leu-His + 0.5 mM 3-AT, 4 days
Details in all cases: tags: N-Gal4 AD-HA kept; label: inside an RPR1-promoter hybrid RNA with tandem MS2 sites; ssRNA

The target in assay [1] is PUM1 PUF domain R3-TFP (Homo sapiens, UniProt Q14671 828-1176, C935T;R936F;Q939P). The procedure, abridged:
(§1)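 Each repeat of the Pumilio-1 PUF domain was randomized at its three base-contacting residues, and these libraries were co-expressed from a centromeric plasmid with matching RNA elements in strain YBZ-1. After four days on SC-Leu (input) or SC-Leu-His + 0.5 mM 3-AT (selection), the repeat regions were PCR-amplified and Illumina-sequenced. The interaction score compares variant frequency between input and selection as a log change, computed in log2 with a pseudocount of 1 for absent variants.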

Assay [2] deals with PUM1 PUF domain R3-RQV (Homo sapiens, UniProt Q14671 828-1176, C935R;R936Q;Q939V). The procedure, abridged:
as §1

For assay [3], the target named is T1, PUM1 PUF domain R6-GHR (Homo sapiens, UniProt Q14671 828-1176, N1043G;Y1044H;Q1047R).
T1 sequence: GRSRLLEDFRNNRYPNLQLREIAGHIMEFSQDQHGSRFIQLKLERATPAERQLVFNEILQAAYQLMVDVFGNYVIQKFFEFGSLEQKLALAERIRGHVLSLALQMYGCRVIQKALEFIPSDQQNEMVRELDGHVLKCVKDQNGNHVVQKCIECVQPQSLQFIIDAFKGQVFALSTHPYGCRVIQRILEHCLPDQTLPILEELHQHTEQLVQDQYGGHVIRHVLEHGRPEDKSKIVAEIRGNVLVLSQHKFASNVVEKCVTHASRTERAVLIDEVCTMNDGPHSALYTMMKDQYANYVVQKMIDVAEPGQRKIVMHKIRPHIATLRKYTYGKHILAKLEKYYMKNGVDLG
Summed up: as §1

The target of assay [4] is PUM1 PUF domain R4-GPA (Homo sapiens, UniProt Q14671 828-1176, N971G;H972P;Q975A). The procedure, abridged:
as §1

Assay [5] addresses PUM1 PUF domain R4-PYG (Homo sapiens, UniProt Q14671 828-1176, N971P;H972Y;Q975G). The procedure, abridged:
as §1

For assay [6], the target named is PUM1 PUF domain R8-RRK (Homo sapiens, UniProt Q14671 828-1176, N1122R;Y1123R;Q1126K). The procedure, abridged: as §1
Assay [7] concerns the target PUM1 PUF domain R4-CMG (Homo sapiens, UniProt Q14671 828-1176, N971C;H972M;Q975G). Summed up: as §1
Assay [8] addresses PUM1 PUF domain R5-RKN (Homo sapiens, UniProt Q14671 828-1176, C1007R;R1008K;Q1011N). Summed up:
as §1

The target in assay [9] is T2, PUM1 PUF domain R6-CYQ (Homo sapiens, UniProt Q14671 828-1176, N1043C).
T2 sequence: T1 sequence with G216C, H217Y, R220Q
The procedure, abridged:
as §1

For assay [10], the target named is PUM1 PUF domain R5-TNG (Homo sapiens, UniProt Q14671 828-1176, C1007T;R1008N;Q1011G). Summed up:
as §1

Substitutions are numbered along the chain they refer to.

As to “GGCUAGAACUAGUGGAUCCCCCGGCGCCCGGCGGCUCGAGCCCGGGUAAGUGUAAUUAGUCUGCAUGCCGCCGGGCGCCAUGCCUGCAGGUCGACUCUAGAAAACAUG”, the values for the binding signal in assay [1] and in [2] were 3.79 log2 enrichment (interaction score) and 4.16 log2 enrichment (interaction score), respectively.
As for “GGCUAGAACUAGUGGAUCCCCCGGCGCCCGGCGGCUCGAGCCCGGGUAAGUGCAAAUAGUCUGCAUGCCGCCGGGCGCCAUGCCUGCAGGUCGACUCUAGAAAACAUG”, the binding signal in [3] is 2.2 log2 enrichment (interaction score).
As for “GGCUAGAACUAGUGGAUCCCCCGGCGCCCGGCGGCUCGAGCCCGGGUAAGUGUAUAUAGUCUGCAUGCCGCCGGGCGCCAUGCCUGCAGGUCGACUCUAGAAAACAUG”, the binding signal in assay [4] was 1.91 log2 enrichment (interaction score); in assay [5], 7.83 log2 enrichment (interaction score).
“GGCUAGAACUAGUGGAUCCCCCGGCGCCCGGCGGCUCGAGCCCGGGUAAGUGUAAAUAGUCUGCAUGCCGCCGGGCGCCAUGCCUGCAGGUCGACUCUAGAAAACAUG”: the binding signal is 4.82 log2 enrichment (interaction score) in assay [1]; 3.81 log2 enrichment (interaction score) in assay [3]; 4.75 log2 enrichment (interaction score) in assay [6]; 3.16 log2 enrichment (interaction score) in assay [4]; 5.58 log2 enrichment (interaction score) in [5]; 3.4 log2 enrichment (interaction score) in assay [7].
“GGCUAGAACUAGUGGAUCCCCCGGCGCCCGGCGGCUCGAGCCCGGGUAAGUGUCAAUAGUCUGCAUGCCGCCGGGCGCCAUGCCUGCAGGUCGACUCUAGAAAACAUG”: in [8], the binding signal is 2.84 log2 enrichment (interaction score).
Consider “GGCUAGAACUAGUGGAUCCCCCGGCGCCCGGCGGCUCGAGCCCGGGUAAGUGUACAUAGUCUGCAUGCCGCCGGGCGCCAUGCCUGCAGGUCGACUCUAGAAAACAUG”, for which the binding signal was 2.05 log2 enrichment (interaction score) in [4], 6.89 log2 enrichment (interaction score) in assay [5] and 2.47 log2 enrichment (interaction score) in [7].
For “GGCUAGAACUAGUGGAUCCCCCGGCGCCCGGCGGCUCGAGCCCGGGUAAGUGAAAAUAGUCUGCAUGCCGCCGGGCGCCAUGCCUGCAGGUCGACUCUAGAAAACAUG”, in [9], the binding signal was 6 log2 enrichment (interaction score).
On to “GGCUAGAACUAGUGGAUCCCCCGGCGCCCGGCGGCUCGAGCCCGGGUAAGCGUAAAUAGUCUGCAUGCCGCCGGGCGCCAUGCCUGCAGGUCGACUCUAGAAAACAUG”, for which the binding signal in assay [6] is 5.29 log2 enrichment (interaction score).
Take “GGCUAGAACUAGUGGAUCCCCCGGCGCCCGGCGGCUCGAGCCCGGGUAAGUGUUAAUAGUCUGCAUGCCGCCGGGCGCCAUGCCUGCAGGUCGACUCUAGAAAACAUG”: in [10], the binding signal was 3.75 log2 enrichment (interaction score).
